# Source: PubChem (National Center for Advancing Translational Sciences (NCATS))
# Rows were chosen to be rich in hits. Some 5.3% of all compounds tested hit in one or more screens of this group.
# BAZ2B block: inhibitors of human BAZ2B bromodomain; actives 4.4% (n = 360,000); AID 504333; AlphaScreen BAZ2B-H3K14Ac peptide displacement; Potency, µM (highest dose often 114 µM), without a hit: at the top dose activity change, negative = inhibition, hits mostly inhibitors; further: potency means the concentration at half of the fitted maximal effect; on the % scale 0 is the no-effect control and ±100 the full control effect; nearly all actives have a fitted effect of over 60% in size
#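 Multi-concentration screen (max 110 uM) measuring displacement of acetylated histone H3 peptide from BAZ2B by AlphaScreen, using 50 nM protein, 50 nM peptide and 10 ug/mL streptavidin donor plus Ni-chelate acceptor beads.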
# TDP1 inh: inhibitors of human tyrosyl-DNA phosphodiesterase TDP1 | Potency, µM (titrated, usually from 130 µM), for the others: at the highest dose activity change, negative = inhibition, usual class: inhibitors | actives 0.28% (n = 350,000) | Q9NUW8 | recombinant TDP1, AlphaScreen DNA substrate cleavage | AID 485290; further: potency means the concentration at half of the fitted maximal effect; on the % scale 0 is the no-effect control and ±100 the full control effect; nearly all actives have a fitted effect of over 40% in size
#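 Compounds were preincubated with Tdp1 (1 nM final) for 15 min at room temperature before substrate (15 nM final) started a 5 min reaction; beads (10 ug/ml final) were then added for 10 min before AlphaScreen detection.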
# Six1-Eya2 inh: blocks human Six1 binding to Eya2; activity change, % (concentration not given with the values); actives 0.56% (n = 360,000); AlphaScreen GST-Six1/His-Eya2 binding, biochemical; active compounds read low; Q15475+O00167; AID 651725; in the data active means activity change below about -65%; inconclusive means mostly about -30% to -63%; further: on the % scale 0 is the no-effect control and ±100 the full control effect
#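 Six1/Eya2 binding was read as AlphaScreen signal after compounds were pinned into GST-Six1 plus His-tagged Eya2 (5X stock 250/500 nM) in pH 8.0 Tris/NaCl/TCEP buffer, beads added, then incubated 1 h, 37 C, dark.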
# JMJD2A Tudor inh: inhibitors of human JMJD2A Tudor domain; Potency, µM (titrated, usually from 114 µM), inactives show at the top dose activity change, negative = inhibition, hits mostly inhibitors; O75164; actives 4.4% (n = 390,000); AlphaScreen JMJD2A-Tudor / H3K4me3 peptide binding; further: potency means the concentration at half of the fitted maximal effect; on the % scale 0 is the no-effect control and ±100 the full control effect; nearly all actives have a fitted effect of over 50% in size
# Target sequence (O75164 whole entry, looked up, the tested form may be a part): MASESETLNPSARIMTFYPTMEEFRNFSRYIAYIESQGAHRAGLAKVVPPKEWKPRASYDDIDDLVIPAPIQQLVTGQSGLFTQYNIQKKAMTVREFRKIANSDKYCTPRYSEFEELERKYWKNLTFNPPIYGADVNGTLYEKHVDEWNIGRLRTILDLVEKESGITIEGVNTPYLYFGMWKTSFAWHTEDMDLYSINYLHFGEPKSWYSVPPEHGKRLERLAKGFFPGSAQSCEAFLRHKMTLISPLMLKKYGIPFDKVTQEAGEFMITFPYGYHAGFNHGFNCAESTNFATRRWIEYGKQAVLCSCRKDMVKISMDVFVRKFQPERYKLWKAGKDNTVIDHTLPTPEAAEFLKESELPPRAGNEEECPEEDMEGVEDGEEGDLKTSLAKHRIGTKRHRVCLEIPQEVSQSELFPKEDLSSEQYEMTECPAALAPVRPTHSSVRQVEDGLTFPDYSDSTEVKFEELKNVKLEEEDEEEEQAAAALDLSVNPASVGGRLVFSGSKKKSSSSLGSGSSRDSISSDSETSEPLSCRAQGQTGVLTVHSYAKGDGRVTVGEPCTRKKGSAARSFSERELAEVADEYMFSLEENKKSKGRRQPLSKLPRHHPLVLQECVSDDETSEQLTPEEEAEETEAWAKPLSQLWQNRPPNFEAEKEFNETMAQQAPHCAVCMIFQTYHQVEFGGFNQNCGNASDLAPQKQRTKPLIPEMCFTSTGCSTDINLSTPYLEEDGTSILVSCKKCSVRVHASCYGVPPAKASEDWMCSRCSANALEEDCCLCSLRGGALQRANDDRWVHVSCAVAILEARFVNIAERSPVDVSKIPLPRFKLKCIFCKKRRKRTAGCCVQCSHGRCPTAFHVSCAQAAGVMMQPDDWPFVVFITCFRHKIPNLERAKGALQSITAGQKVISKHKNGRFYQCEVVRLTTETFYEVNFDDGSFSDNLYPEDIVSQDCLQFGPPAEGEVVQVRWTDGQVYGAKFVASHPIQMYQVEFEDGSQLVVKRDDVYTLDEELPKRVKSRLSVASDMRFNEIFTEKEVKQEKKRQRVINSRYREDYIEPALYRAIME
# CtBP-E1A inh: inhibitors of CtBP/E1A interaction | actives 0.49% (n = 340,000) | AlphaScreen GST-E1A/His-CtBP binding, 1536-well; active compounds read low | AID 651724 | activity change, % (test concentration not listed); in the data active means activity change below about -65%; inconclusive means mostly about -30% to -63%; further: on the % scale 0 is the no-effect control and ±100 the full control effect
#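 AlphaScreen with 125 nM GST-E1A and 125 nM His-CtBP (5X stocks) in Tris pH 8.0, 300 mM NaCl, BSA, Tween 20, TCEP. Compounds preincubated 2 h at 37 deg C, then glutathione donor/nickel acceptor beads added for 1 h at 37 deg C in dark.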
# HP1b binding inh: blocks HP1-beta chromodomain binding to methylated histone tails. P83916. AlphaScreen HP1-beta / biotin-H3K9me3 peptide binding. Potency, µM (highest dose often 114 µM), without a hit: at the highest dose activity change, negative = inhibition, hits mostly inhibitors. actives 0.56% (n = 390,000). AID 540317; further: potency means the concentration at half of the fitted maximal effect; nearly all actives have a fitted effect of over 70% in size
#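 AlphaScreen: HP1-beta (50 nM) preformed 30 min with biotin-H3(1-18)K9me3 peptide (50 nM) in PBS pH 7.4, 0.01% Tween-20. Compound added for 30 min at RT, then streptavidin donor/nickel chelate acceptor beads (10 ug/mL) for 30 min.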
# The depositor's hits bear a star; ? = inconclusive; / = no result given; ! = a repeat was not active; [ ] = remark or other dose. Unless noted, the call rests on the fitted dose curve; in most records, active means well fitted inhibition curve with a large enough effect; inconclusive means small, poorly fitted or top-dose-only effect; inactive means no such curve, though single readings can be large or run the other way.
SMILES,BAZ2B block,TDP1 inh,Six1-Eya2 inh,JMJD2A Tudor inh,CtBP-E1A inh,HP1b binding inh
CCOc1ccc(NC(=O)N(CCCN2CCOCC2)Cc2cccnc2)cc1,-0.9%,3.9%,-7.4,-10.3%,5.3,60.6%
O=[N+]([O-])c1ccc(C(O)CN2CCN(c3ccccc3)CC2)cc1 (stereo unspecified),2.6%,/,-7.3,-3.0%,8.3,60.1%
Cc1ccc2nc(N(CCCN(C)C)C(=O)c3ccc(S(=O)(=O)N(C)C)cc3)sc2c1,-11.2%,0.0%,0.7,-3.5%,0.5,17.6%
Cn1nnnc1Sc1ncnc2scc(-c3cccc4c3sc3ccccc34)c12,/,0.2%,/,39.8µM*!,/,27.0%
CN1/C(=C\C(=O)c2cccnc2)C(C)(C)c2ccccc21,8.7%,-2.3%,3.2,28.3%,/,67.9%
CC(C)(C)c1ccc(C(=O)Nc2ccc(-c3nc4ccccc4o3)c(O)c2)cc1,1.6%,-6.6%[12.3 µM],/,-10.1%,/,33.9%
CN(C)CCCNCCCNC(=O)/C(=N\O)c1ccccn1,50.1µM*,-2.8%[56.1 µM],?,?,?,32.4%
COc1ccc(OC)c(-n2c(-c3cnccn3)n[nH]c2=S)c1,?,2.2%,23.5,-14.7%,0.3,26.4%
COC(=O)NCc1c(C)nn(-c2ccccc2)c1-n1cccc1,-7.7%,2.5%,/,-15.8%,/,15.5%
O=C(CCc1ccccc1)NNC(=O)COc1ccc(Br)cc1,5.2%,-2.0%,7.0,20µM*,-1.2,50.1µM*
COc1cccc(/C=N/NC(=O)c2cnccn2)c1O,79.4µM*,/,-91.9*,-16.9%[11.4 µM],-65.2*,50.6%
Cc1cc(N2CCC(C)CC2)nc2ccc(NC(=O)CCC(=O)N3CCN(c4ccccc4F)CC3)cc12,-1.9%,0.0%,/,6.8%,/,25.6%
O=[N+]([O-])c1cc(-c2n(-c3ccccn3)c3ccccc3[n+]2-c2ccccn2)ccc1Cl,44.7µM*,4.8%,-6.2,-33.6%,1.5,-6.6%
CN(C)NC(=S)NC1CCS(=O)(=O)C1 (stereo unspecified),-16.3%,1.4%,-13.1,31.6µM*,2.3,9.8%
Cn1cccc1C(=O)Nc1nc(-c2ccccn2)cs1,17.8µM*,-2.9%,-85.5*,56.2µM*,-89.1*,?
Cc1ccc(C)c(NC(=O)Cn2c(=O)nc(-c3ccccc3)c3ccccc32)c1,-13.1%,6.2%,/,-15.6%,/,3.5%
C#CCOCCOCCOCCNc1nc(N2CCN(C(=O)[C@H]([C@@H](C)CC)n3cc([C@@H](N)CO)nn3)CC2)nc(N2CCN(C(=O)[C@H](Cc3cc4ccccc4[nH]3)n3cc([C@@H](N)C(C)CC)nn3)CC2)n1 (stereo partly specified),50.1µM*,9.0%,/,/,/,/
CC1CCN(c2ccc(C(=O)O)cc2N)CC1,50.1µM*,-7.8%,-1.9,-24.6%,2.2,6.1%
COc1ccc2sc(N(CCCN(C)C)C(=O)c3ccc(S(=O)(=O)N4CCc5ccccc5C4)cc3)nc2c1,-38.6%,9.7%,-26.2,56.2µM*,-2.0,-24.8%
CCOc1ccc(CN(C)CC(=O)Nc2ccc3c(c2)CCC3)cc1OC,-17.2%,3.6%,8.3,-16.9%[57.1 µM],-23.2,8.3%
COc1ccc(S(=O)(=O)N(CC(=O)Nc2cc(Cl)ccc2C)Cc2ccccc2)cc1OC,3.0%,3.1%[12.3 µM],/,-24.8%,/,58.2%
CN(C)S(=O)(=O)c1ccc2c(c1)N(CC(=O)NCc1cccc(Br)c1)C(=O)CS2,-7.2%,-2.6%,/,-8.4%,/,29.3%
CC(=O)OCCn1c(C)[n+](CCOC(C)=O)c2cc(Cl)c(Cl)cc21,-1.1%,7.9%,-0.1,-9.0%,5.8,14.6%
Cc1ccc(NC(=O)CSc2nc(=O)n(Cc3cccnc3)c3c2CCC3)cc1F,-5.8%,5.2%,/,-17.2%,/,-4.4%
OCCCNCc1ccc(N(c2ccccc2)c2ccccc2)cc1,56.2µM*,0.8%,9.2,39.8µM*,-5.9,70.8µM*
SMILES,BAZ2B block,TDP1 inh,Six1-Eya2 inh,JMJD2A Tudor inh,CtBP-E1A inh,HP1b binding inh
Cc1ccccc1NC(=O)Cn1nc(-c2ccccc2)nc(Cc2ccccc2)c1=O,-5.4%,6.4%,/,-19.7%,/,-10.2%
CCCCCCNc1cc2n(c(=O)n1)CCc1cc(OC)c(OC)cc1-2,6.5%,7.4%,-71.0*,-18.2%,-80.7*,-4.1%
Cc1ccccc1OCC(=O)Nc1ccc(C(=O)OCc2cc(=O)n3c(C)csc3n2)cc1,3.9%,-1.2%,/,0.7%,/,47.5%
CCN(CC)c1cc2c(cc1F)c(=O)c(S(=O)(=O)c1cccc(C)c1)cn2C,0.0%,6.2%,/,1.0%,/,34.3%
Clc1ccc(N2CCN(Cc3ccco3)CC2)cc1,50.1µM*,/,-13.2,1.78µM*,3.1,?
Cc1ccccc1SCC(=O)OCC(=O)Nc1ccc(N(C)C)cc1,39.8µM*,2.9%,-25.1,44.7µM*,-2.0,?
C=CCc1cccc(OC)c1OCCOCCn1ccnc1,35.5µM*,2.4%,-3.5,5.01µM*,-3.7,?
CC(=O)N(CC1CCCO1)c1nnc(-c2ccccn2)s1 (stereo unspecified),50.1µM*,1.9%,-4.3,-26.8%,-2.5,41.0%
Cc1ccccc1-n1c(-c2ccncc2)n[nH]c1=S,-36.2%,/,3.8,14.1µM*,-2.2,21.3%
Cc1c(Cl)cccc1NC(=O)CCOc1ccccc1,4.8%,0.4%[12.3 µM],/,-6.9%,/,39.1%
OCc1ccc(O)c2ncccc12,1.41µM*,7.3%,-88.0*,39.8µM*,-91.6*,20.8%
O=c1/c(=C/c2ccc(O)c([N+](=O)[O-])c2)sc2nc3ccccc3n12,?,0.0%,-24.5,44.7µM*,-8.5,?
S=c1[nH]nc(C2CCCCC2)n1/N=C/C(Cl)=C\c1ccccc1,-2.8%,3.2%,2.0,?,19.2,-9.2%
CN1CCN(S(=O)(=O)Cc2ccccc2Cl)CC1,-0.4%,1.8%,1.4,1.8%,-0.4,33.2%
COc1cccc2cc(C(=O)C3=C(O)C(=O)N(CCN4CCOCC4)C3c3ccc(C(C)(C)C)cc3)oc12 (stereo unspecified),-28.8%,8.2%,-4.5,56.2µM*,/,-10.0%
COc1ccc(C(=O)/C(=C/O)N=Nc2ccc(F)cc2)cc1,31.6µM*,8.8%,-19.4,56.2µM*,-6.4,-28.9%
COc1ccccc1OCC(=O)NCCCN1CCOCC1,3.1%,6.3%,13.6,-7.8%,-12.9,14.1%
